Drawing on PubChem BioAssay (EPA / NIEHS), this text covers outcome and AC50 for three compounds.

Read-out in test [1]: Fatty acid synthase (Homo sapiens) (UniProt P49327)
Description: LTEA_HepaRG_FASN: Life Technologies and Expression Analysis (LTEA) Assay for Fatty Acid Synthase (FASN) using HepaRG (AID 2283448). The following applies: mRNA level, 48 h; actives raise or lower the signal. In short, it runs like this: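 Differentiated human HepaRG cells were exposed for 48 h in serum-free induction medium to eight half-log concentrations up to 100 uM in 0.5% DMSO, in duplicate. FASN mRNA was quantified by TaqMan qRT-PCR, normalized to ACTB/GAPDH/POLR2A, and fitted bidirectionally against DMSO.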

Read-out in test [2]: Cyclin D2 (CCND2), CCND2 (gene 894)
Kind of test: LTEA_HepaRG_CCND2: Life Technologies and Expression Analysis (LTEA) Assay for Cyclin D2 (CCND2) using HepaRG (AID 2283449).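 Also: CCND2 transcript measured by TaqMan qRT-PCR and normalised to three housekeeping genes.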 The following applies: mRNA level, 48 h; actives raise or lower the signal. The essentials:
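Chemicals in 0.5% DMSO, eight half-log concentrations from 100 uM top, were applied in duplicate for 48 h to human HepaRG cells in serum-free induction medium. CCND2 mRNA by TaqMan qRT-PCR, normalised to ACTB/GAPDH/POLR2A; bidirectional fit versus DMSO.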

Read-out in test [3]: Cyclin Dependent Kinase Inhibitor 1A (CDKN1A), CDKN1A (gene 1026)
Kind of test: LTEA_HepaRG_CDKN1A: Life Technologies and Expression Analysis (LTEA) Assay for Cyclin Dependent Kinase Inhibitor 1A (CDKN1A) using HepaRG (AID 2283450). The following applies: mRNA level, 48 h; actives raise or lower the signal. The essentials:
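Gain or loss of CDKN1A transcript is scored by bidirectional fitting against 0.5% DMSO vehicle. Human HepaRG cultures receive chemicals for 48 h across an 8-point series peaking at 100 uM; expression comes from qRT-PCR.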

Read-out in test [4]: Cyclin D1 (CCND1), CCND1 (gene 595)
Kind of test: LTEA_HepaRG_CCND1: Life Technologies and Expression Analysis (LTEA) Assay for Cyclin D1 (CCND1) using HepaRG (AID 2283451).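 As to AC50: TaqMan qRT-PCR transcript level normalised to ACTB GAPDH and POLR2A housekeeping genes.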 The following applies: mRNA level, 48 h; actives raise or lower the signal. The essentials: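 Expression change is measured by qRT-PCR in HepaRG cells after 48 h treatment across eight concentrations topping at 100 uM, with duplicate wells and DMSO (0.5%) serving as baseline for bidirectional fitting.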

Read-out in test [5]: catalase (CAT), CAT (gene 847)
Kind of test: LTEA_HepaRG_CAT: Life Technologies and Expression Analysis (LTEA) Assay for catalase (CAT) using HepaRG (AID 2283452). To be noted: mRNA level, 48 h; actives raise or lower the signal. In short, it runs like this:
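HepaRG cells in serum-free induction medium, 0.5% DMSO vehicle, exposed 48 h in duplicate over 8 half-log concentrations from 100 uM. CAT mRNA measured by qRT-PCR, normalized to ACTB, GAPDH, POLR2A; bidirectional fit versus DMSO.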

Read-out in test [6]: flavin-containing dimethylaniline monooxygenases 3 (FMO3), FMO3 (gene 2328)
Kind of test: LTEA_HepaRG_FMO3: Life Technologies and Expression Analysis (LTEA) Assay for flavin-containing dimethylaniline monooxygenases 3 (FMO3) using HepaRG (AID 2283453). To be noted: mRNA level, 48 h; actives raise or lower the signal. The essentials: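 HepaRG, 48 h exposure, 8-pt half-log series from 100 uM, 0.5% DMSO vehicle, duplicates; FMO3 transcript by Fluidigm TaqMan qRT-PCR, housekeeping-normalized; gain/loss fit vs DMSO.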

Read-out in test [7]: Cytochrome P450 (CYP1A1), CYP1A1 (gene 1543)
Kind of test: LTEA_HepaRG_CYP1A1: Life Technologies and Expression Analysis (LTEA) Assay for Cytochrome P450 (CYP1A1) using HepaRG (AID 2283454). To be noted: mRNA level, 48 h; actives raise or lower the signal. In short, it runs like this:
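Using HepaRG cultures with 0.5% DMSO as vehicle, eight-concentration exposures (max 100 uM) lasted 48 h. Transcript levels were measured by TaqMan qRT-PCR and normalized to ACTB, GAPDH and POLR2A.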

Read-out in test [8]: CFLAR gene, CFLAR (gene 8837)
Kind of test: LTEA_HepaRG_CFLAR: Life Technologies and Expression Analysis (LTEA) Assay for CFLAR gene using HepaRG (AID 2283455). The following applies: mRNA level, 48 h; actives raise or lower the signal. In short, it runs like this: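 Differentiated HepaRG cells in serum-free induction medium were exposed 48 h in duplicate to eight half-log concentrations up to 100 uM in 0.5% DMSO; mRNA measured by TaqMan qRT-PCR, normalized to ACTB, GAPDH, POLR2A; bidirectional fitting versus DMSO.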

Read-out in test [9]: Forkhead box O1 (FOXO1), FOXO1 (gene 2308)
Description: LTEA_HepaRG_FOXO1: Life Technologies and Expression Analysis (LTEA) Assay for Forkhead box O1 (FOXO1) using HepaRG (AID 2283456). The following applies: mRNA level, 48 h; actives raise or lower the signal. The essentials:
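Differentiated HepaRG cells, in serum-free induction medium with 0.5% DMSO, exposed 48 h in duplicate to 8-point half-log series from 100 uM. FOXO1 mRNA measured by TaqMan qRT-PCR, normalized to ACTB, GAPDH, POLR2A; bidirectional fit versus DMSO.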

Read-out in test [10]: growth arrest and DNA damage 45 (GADD45A), GADD45A (gene 1647)
Kind of test: LTEA_HepaRG_GADD45A: Life Technologies and Expression Analysis (LTEA) Assay for growth arrest and DNA damage 45 (GADD45A) using HepaRG (AID 2283458). The following applies: mRNA level, 48 h; actives raise or lower the signal. The essentials:
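Differentiated HepaRG cells were exposed in duplicate for 48 h in serum-free induction medium to 8-point half-log concentrations up to 100 uM in 0.5% DMSO. GADD45A mRNA was measured by TaqMan qRT-PCR, normalized to ACTB, GAPDH and POLR2A, with bidirectional fitting versus DMSO.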

Read-out in test [11]: Forkhead box O3 (FOXO3), FOXO3 (gene 2309)
Description: LTEA_HepaRG_FOXO3: Life Technologies and Expression Analysis (LTEA) Assay for Forkhead box O3 (FOXO3) using HepaRG (AID 2283459). To be noted: mRNA level, 48 h; actives raise or lower the signal. In short, it runs like this: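 Differentiated human HepaRG cells, 48 h post-plating, exposed in duplicate for 48 h in serum-free induction medium; 8-point half-log series from 100 uM in 0.5% DMSO. FOXO3 mRNA by TaqMan qRT-PCR, normalized to ACTB/GAPDH/POLR2A; bidirectional fit versus DMSO.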

Read-out in test [12]: ABC Transporter (ABCB1), ABCB1 (gene 5243)
Description: LTEA_HepaRG_ABCB1: Life Technologies and Expression Analysis (LTEA) Assay for ABC Transporter (ABCB1) using HepaRG (AID 2283460). The following applies: mRNA level, 48 h; actives raise or lower the signal. The essentials:
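HepaRG cells exposed in duplicate for 48 h in serum-free induction medium to eight half-log concentrations up to 100 uM in 0.5% DMSO. ABCB1 mRNA quantified by qRT-PCR, normalised to ACTB, GAPDH and POLR2A; fitted bidirectionally versus DMSO.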

Read-out in test [13]: growth arrest and DNA damage 45 (GADD45B), GADD45B (gene 4616)
Description: LTEA_HepaRG_GADD45B: Life Technologies and Expression Analysis (LTEA) Assay for growth arrest and DNA damage 45 (GADD45B) using HepaRG (AID 2283461). To be noted: mRNA level, 48 h; actives raise or lower the signal. In short, it runs like this: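 Human HepaRG monolayers receive chemicals for 48 h at eight half-log concentrations, highest 100 uM, in 0.5% DMSO. Expression is measured by TaqMan qRT-PCR and normalized to ACTB, GAPDH and POLR2A.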

Read-out in test [14]: ABC Transporter (ABCC3), ABCC3 (gene 8714)
Kind of test: LTEA_HepaRG_ABCC3: Life Technologies and Expression Analysis (LTEA) Assay for ABC Transporter (ABCC3) using HepaRG (AID 2283462). To be noted: mRNA level, 48 h; actives raise or lower the signal. In short, it runs like this: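 Transcriptional change of ABCC3 in HepaRG after 48 h treatment, determined by qRT-PCR normalized to endogenous controls. Concentrations spanned eight half-log steps to 100 uM in 0.5% DMSO.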

Read-out in test [15]: ABC Transporter (ABCB11), ABCB11 (gene 8647)
Kind of test: LTEA_HepaRG_ABCB11: Life Technologies and Expression Analysis (LTEA) Assay for ABC Transporter (ABCB11) using HepaRG (AID 2283463). To be noted: mRNA level, 48 h; actives raise or lower the signal. The essentials: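 Differentiated human HepaRG cells in serum-free induction medium, dosed in duplicate for 48 h. Eight-point half-log series from 100 uM in 0.5% DMSO; ABCB11 mRNA by qRT-PCR, normalized to ACTB, GAPDH, POLR2A, fitted bidirectionally versus DMSO.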

Read-out in test [16]: ABC Transporter (ABCC2), ABCC2 (gene 1244)
Kind of test: LTEA_HepaRG_ABCC2: Life Technologies and Expression Analysis (LTEA) Assay for ABC Transporter (ABCC2) using HepaRG (AID 2283464). To be noted: mRNA level, 48 h; actives raise or lower the signal. The essentials: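 After plating and 48 h culture, HepaRG medium is replaced with serum-free induction medium and chemicals are added (8 concentrations, max 100 uM, 0.5% DMSO) for 48 h. Total RNA then undergoes qRT-PCR for ABCC2 with housekeeping normalization.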

Read-out in test [17]: Broad substrate specificity ATP-binding cassette transporter ABCG2 (Homo sapiens) (UniProt Q9UNQ0)
Kind of test: LTEA_HepaRG_ABCG2: Life Technologies and Expression Analysis (LTEA) Assay for ABC Transporter (ABCG2) using HepaRG (AID 2283465). To be noted: mRNA level, 48 h; actives raise or lower the signal. In short, it runs like this:
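Differentiated HepaRG cells were exposed for 48 h in serum-free induction medium to 8 half-log concentrations, top 100 uM, in 0.5% DMSO. ABCG2 mRNA was measured by qRT-PCR, normalized to ACTB, GAPDH and POLR2A, with bidirectional fitting versus DMSO.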

Read-out in test [18]: ATP-citrate lyase (ACLY), ACLY (gene 47)
Kind of test: LTEA_HepaRG_ACLY: Life Technologies and Expression Analysis (LTEA) Assay for ATP-citrate lyase (ACLY) using HepaRG (AID 2283466). The following applies: mRNA level, 48 h; actives raise or lower the signal. The essentials: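 Differentiated HepaRG cells exposed 48 h in serum-free induction medium to eight half-log concentrations up to 100 uM in 0.5% DMSO, duplicates. Transcript measured by Fluidigm TaqMan qRT-PCR, normalized to ACTB, GAPDH, POLR2A; bidirectional fit versus DMSO.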

Read-out in test [19]: Peroxisomal acyl-coenzyme A oxidase 1 (ACOX1) gene, ACOX1 (gene 51)
Description: LTEA_HepaRG_ACOX1: Life Technologies and Expression Analysis (LTEA) Assay for Peroxisomal acyl-coenzyme A oxidase 1 (ACOX1) gene using HepaRG (AID 2283467). To be noted: mRNA level, 48 h; actives raise or lower the signal. In short, it runs like this:
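HepaRG cells, plated 48 h then switched to serum-free induction medium, were exposed in duplicate for 48 h to 8-point half-log concentrations up to 100 uM in 0.5% DMSO. ACOX1 mRNA was measured by qRT-PCR, normalized to ACTB/GAPDH/POLR2A, and fitted bidirectionally versus DMSO.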

The nature of test [20]: CEETOX_H295R_TESTO: CeeTox H295R High-throughput Steroidogenesis Assay for Testosterone (TESTO) (AID 2283457).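 As to AC50: cells exposed to chemicals for 48 h before medium collection.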 To be noted: actives raise or lower the signal. In short, it runs like this:
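Steroidogenesis in H295R cells following OECD 456 with minor changes; 48 h exposure. Medium testosterone by HPLC-MS/MS, DMSO as baseline, with MTT viability run in parallel.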

Calls of active or inactive are those of the source. The calls were made as follows: active = hit-call score of the fitted dose curve at least 0.9, where 1 is the maximum; inactive = score below 0.9.

Chain of Broad substrate specificity ATP-binding cassette transporter ABCG2 (Homo sapiens) (Q9UNQ0 whole entry, looked up): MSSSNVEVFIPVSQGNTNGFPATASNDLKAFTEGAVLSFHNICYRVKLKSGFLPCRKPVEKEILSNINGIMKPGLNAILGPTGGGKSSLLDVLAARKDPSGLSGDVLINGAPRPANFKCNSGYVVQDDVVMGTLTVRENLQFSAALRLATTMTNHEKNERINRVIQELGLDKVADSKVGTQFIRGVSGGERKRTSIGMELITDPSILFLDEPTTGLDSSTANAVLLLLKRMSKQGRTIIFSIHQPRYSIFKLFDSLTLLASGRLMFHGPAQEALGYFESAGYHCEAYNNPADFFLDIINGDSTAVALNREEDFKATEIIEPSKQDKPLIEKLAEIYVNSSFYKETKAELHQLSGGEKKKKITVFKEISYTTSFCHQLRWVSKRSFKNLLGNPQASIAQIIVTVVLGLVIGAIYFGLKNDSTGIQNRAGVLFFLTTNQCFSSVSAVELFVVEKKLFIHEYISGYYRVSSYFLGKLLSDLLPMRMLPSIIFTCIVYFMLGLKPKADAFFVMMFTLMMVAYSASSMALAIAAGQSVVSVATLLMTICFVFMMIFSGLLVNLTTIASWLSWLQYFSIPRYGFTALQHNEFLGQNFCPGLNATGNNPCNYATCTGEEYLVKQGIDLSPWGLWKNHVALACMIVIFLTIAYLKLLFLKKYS
Chain of Fatty acid synthase (Homo sapiens) (P49327 whole entry, looked up): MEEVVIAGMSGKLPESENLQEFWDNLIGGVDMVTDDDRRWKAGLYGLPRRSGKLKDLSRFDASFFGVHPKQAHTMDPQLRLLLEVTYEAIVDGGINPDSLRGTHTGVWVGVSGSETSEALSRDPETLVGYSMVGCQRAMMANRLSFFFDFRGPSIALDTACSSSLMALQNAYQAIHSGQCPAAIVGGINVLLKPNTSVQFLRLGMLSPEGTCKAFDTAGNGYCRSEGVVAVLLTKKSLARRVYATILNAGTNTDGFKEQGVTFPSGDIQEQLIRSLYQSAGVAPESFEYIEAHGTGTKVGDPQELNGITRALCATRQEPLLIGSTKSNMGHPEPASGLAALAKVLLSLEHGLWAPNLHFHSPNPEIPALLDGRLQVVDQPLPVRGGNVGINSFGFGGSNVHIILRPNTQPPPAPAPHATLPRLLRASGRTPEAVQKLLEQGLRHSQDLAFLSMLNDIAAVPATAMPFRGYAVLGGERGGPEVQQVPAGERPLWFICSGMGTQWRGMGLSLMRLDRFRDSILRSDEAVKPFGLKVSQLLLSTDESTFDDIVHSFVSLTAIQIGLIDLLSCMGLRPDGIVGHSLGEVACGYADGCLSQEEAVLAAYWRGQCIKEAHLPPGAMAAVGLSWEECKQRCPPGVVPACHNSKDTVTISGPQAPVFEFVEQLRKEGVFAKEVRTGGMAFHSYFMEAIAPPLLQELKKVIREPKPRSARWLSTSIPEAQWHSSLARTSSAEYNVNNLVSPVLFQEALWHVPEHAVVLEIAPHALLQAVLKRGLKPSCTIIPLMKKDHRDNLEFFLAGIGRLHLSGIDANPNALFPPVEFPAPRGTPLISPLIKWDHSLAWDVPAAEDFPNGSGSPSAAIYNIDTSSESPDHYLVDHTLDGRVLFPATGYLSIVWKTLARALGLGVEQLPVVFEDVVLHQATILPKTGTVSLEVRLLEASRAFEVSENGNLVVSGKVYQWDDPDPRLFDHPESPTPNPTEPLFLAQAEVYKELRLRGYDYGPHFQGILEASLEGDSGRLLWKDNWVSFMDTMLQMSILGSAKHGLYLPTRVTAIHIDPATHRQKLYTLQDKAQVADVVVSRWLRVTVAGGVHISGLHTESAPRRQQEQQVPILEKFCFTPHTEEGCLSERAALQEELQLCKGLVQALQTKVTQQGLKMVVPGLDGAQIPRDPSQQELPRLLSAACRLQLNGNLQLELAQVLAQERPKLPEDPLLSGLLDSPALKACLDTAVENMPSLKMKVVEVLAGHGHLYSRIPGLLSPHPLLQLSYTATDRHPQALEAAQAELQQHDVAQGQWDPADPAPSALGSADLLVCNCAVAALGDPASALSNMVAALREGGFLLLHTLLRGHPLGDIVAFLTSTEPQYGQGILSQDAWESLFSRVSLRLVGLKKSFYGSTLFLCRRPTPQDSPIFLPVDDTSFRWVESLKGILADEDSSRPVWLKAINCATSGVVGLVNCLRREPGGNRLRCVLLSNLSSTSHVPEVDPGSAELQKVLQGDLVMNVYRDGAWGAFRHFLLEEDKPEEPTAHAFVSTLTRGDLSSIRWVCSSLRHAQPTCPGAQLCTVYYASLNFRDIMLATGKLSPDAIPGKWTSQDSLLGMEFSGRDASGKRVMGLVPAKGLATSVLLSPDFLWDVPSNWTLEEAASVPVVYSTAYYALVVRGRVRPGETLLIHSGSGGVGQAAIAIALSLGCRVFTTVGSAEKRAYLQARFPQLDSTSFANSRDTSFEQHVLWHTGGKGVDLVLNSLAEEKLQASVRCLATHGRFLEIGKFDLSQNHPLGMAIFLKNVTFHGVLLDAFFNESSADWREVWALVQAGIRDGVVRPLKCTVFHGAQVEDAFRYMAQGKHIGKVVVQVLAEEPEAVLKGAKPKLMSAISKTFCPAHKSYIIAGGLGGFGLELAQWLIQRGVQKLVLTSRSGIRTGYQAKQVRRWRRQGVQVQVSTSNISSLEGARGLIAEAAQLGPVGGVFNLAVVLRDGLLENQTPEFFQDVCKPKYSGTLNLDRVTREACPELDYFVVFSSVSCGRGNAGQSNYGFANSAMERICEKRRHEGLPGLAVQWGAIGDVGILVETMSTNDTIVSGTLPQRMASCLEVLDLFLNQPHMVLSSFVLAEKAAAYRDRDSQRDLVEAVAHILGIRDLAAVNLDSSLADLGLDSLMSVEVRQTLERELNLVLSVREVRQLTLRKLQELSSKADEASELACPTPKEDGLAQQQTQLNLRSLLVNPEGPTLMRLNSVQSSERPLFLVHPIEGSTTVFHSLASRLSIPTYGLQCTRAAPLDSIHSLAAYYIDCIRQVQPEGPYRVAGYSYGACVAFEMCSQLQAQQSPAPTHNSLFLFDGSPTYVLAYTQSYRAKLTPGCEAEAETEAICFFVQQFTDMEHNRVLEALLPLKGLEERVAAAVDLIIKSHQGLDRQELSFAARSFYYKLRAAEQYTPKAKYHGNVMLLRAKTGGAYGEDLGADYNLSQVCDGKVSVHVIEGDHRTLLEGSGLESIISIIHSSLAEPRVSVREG

As for `COS(=O)(=O)OC`, the result in test [1], in [2], in test [3], in [4], in test [5] and in [6] was inactive. The call in [8], in [9], in [10], in test [11], in test [12] and in test [13] was inactive. Also, the outcome in [14], in test [15], in [16], in test [17], in [18] and in test [19] was inactive. In [7], the AC50 is 25.5 µM (active).
Turning to `Cc1ccccc1CO[C@@H]1C[C@@]2(C(C)C)CC[C@]1(C)O2`, the call in test [1], in test [2], in test [3], in test [4], in [5] and in [6] was inactive. Besides, the compound was classed as inactive in test [8], in test [9], in test [10], in test [11], in test [13] and in test [14]. Moreover, the result in test [15], in test [17], in [18] and in test [19] was inactive. Moreover, the values for the AC50 in [7], in test [20] and in test [12] were 44.4 µM (active), 35 µM (active) and 50 µM (active), respectively.
As for `NS(=O)(=O)C(F)(F)C(F)(F)C(F)(F)C(F)(F)C(F)(F)C(F)(F)C(F)(F)C(F)(F)F`, the AC50 in test [1] is 12.9 µM (active); in [3], 1.8 µM (active); in test [4] it was 50 µM (active); in test [5], 9.12 µM (active); in test [6], 11.8 µM (active); in [7], 13.8 µM (active). Also, the AC50 is 7.67 µM (active) in [8]; 24.9 µM (active) in test [9]; 29.1 µM (active) in [10]; 6.91 µM (active) in test [11]; 9.25 µM (active) in test [12]; 20.9 µM (active) in test [13]. Moreover, the AC50 in [14] was 12.5 µM (active); in [15], 7.12 µM (active); in [17], 3.42 µM (active); in [18] it was 16.4 µM (active); in [19], 14.9 µM (active). The outcome in [2] and in test [20] was inactive.
